About 83,000 compounds went through this panel and 20% of them were active in at least one assay; those are over-represented in the sample as a whole.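 Testing used 96-well plates and a 48-hour single-concentration exposure. Example: -40 means 40% of the starting cells died.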 Unmarked numbers belong to inactive results. The source made the active and inactive calls. The calls were made as follows: active = growth percent below 10; inactive = the rest.
Columns and labels:
Experiment in all cases: NCI-60 one-dose screen, 48 h (100 = growth as untreated, 0 = no growth, -100 = all killed)
SK-MEL-2 melanoma = conditions: 10 µM unless noted
EKVX NSCLC = conditions: 10 µM unless noted
SN12C renal = conditions: 10 µM unless noted
UO-31 renal = conditions: 10 µM unless noted
TK-10 renal = conditions: 10 µM unless noted
ACHN renal = conditions: 10 µM unless noted
CAKI-1 renal = conditions: 10 µM unless noted
A498 renal = conditions: 10 µM unless noted
CCRF-CEM leukemia = conditions: 10 µM unless noted
MOLT-4 leukemia = conditions: 10 µM unless noted
SR leukemia = conditions: 10 µM unless noted
RPMI-8226 leukemia = conditions: 10 µM unless noted
OVCAR-8 ovarian = conditions: 10 µM unless noted
OVCAR-5 ovarian = conditions: 10 µM unless noted
OVCAR-4 ovarian = conditions: 10 µM
IGROV1 ovarian = conditions: 10 µM unless noted
OVCAR-3 ovarian = conditions: 10 µM unless noted
HS 578T breast = conditions: 10 µM unless noted
NCI/ADR-RES ovarian = conditions: 10 µM unless noted

Structure (SMILES)	growth (SK-MEL-2 melanoma)	growth (EKVX NSCLC)	growth (SN12C renal)	growth (UO-31 renal)	growth (TK-10 renal)	growth (ACHN renal)	growth (CAKI-1 renal)	growth (A498 renal)	growth (CCRF-CEM leukemia)	growth (MOLT-4 leukemia)	growth (SR leukemia)	growth (RPMI-8226 leukemia)	growth (OVCAR-8 ovarian)	growth (OVCAR-5 ovarian)	growth (OVCAR-4 ovarian)	growth (IGROV1 ovarian)	growth (OVCAR-3 ovarian)	growth (HS 578T breast)	growth (NCI/ADR-RES ovarian)
O=C(NNc1ccc(-c2ccccc2)nn1)c1ccccc1	107%	95.2%	97.2%	89%	107%	100%	82.2%	92.4%	107%	90.3%	103%	102%	99.5%	100%	96%	99.3%	108%	103%	102%
CNC(=O)c1cc(Oc2ccc3nc(NC(=O)c4ccc5ncccc5c4)sc3c2)ccn1	86.2%	87.5%	92.6%	77%	90.5%	102%	89.9%	88.3%	91%	94.2%	88.8%	71.9%	100%	106%	87.4%	93.3%	98.9%	108%	88.8%
C[n+]1c2ccccc2nc2c(N)cc(N)cc21	121%	65.9%	5.51% (active)	78.3%	126%	96.7%	111%	121%	58.8%	34.8%	38.3%	80.2%	41.6%	101%	72.5%	70.1%	15.2%	55.5%	92.9%
COc1ccc(C2CC(c3ccc4ccccc4c3)=NN2c2nc(O)c(C3=c4cc(OC)ccc4=NC3=O)s2)cc1 (centres undefined)	-69.6% (active)	-67.3% (active)	-56% (active)	-77.3% (active)	-71% (active)	-51.2% (active)	-59.6% (active)	-83.2% (active)	8.68% (active)	-13.2% (active)	-30.5% (active)	1.78% (active)	-34.6% (active)	0.651% (active)	-45.8% (active)	-18.5% (active)	-55.5% (active)	-7.14% (active)	57%
COc1cc2c(O)n(CCCN3CCOCC3)c3c4cnc5cccc(c(=O)c3c2cc1OC)c54	45.6%	63.5%	14.1%	30.2%	73.7%	12.2%	30%	56.1%	15.1%	11.8%	20.5%	14.8%	39.9%	69%	48%	60.3%	62.9%	81.2%	74.5%
Cc1ccc(NC(=O)N[C@@H](Cc2cc(F)cc(F)c2)C(=O)N[C@@H]2C(=O)N3CCC[C@H]3C(=O)N3CCCC[C@H]3C(=O)N[C@@H](C)C(=O)N3C[C@H](C)C[C@H]3C(=O)O[C@H]2C)cc1	35.2%	28.2%	18.1%	25.2%	47.6%	23.6%	13.7%	-1.49% (active)	54.8%	30.9%	31.3%	20.1%	18.5%	34.6%	11.3%	45.9%	19.8%	35.6%	34.4%
Fc1cc2[nH]ncc2c2c3c(c(-c4cn[nH]c4C(F)(F)F)nc12)C1CCC3C1 (centres undefined)	-32.6% (active)	28.2%	6.09% (active)	-44.2% (active)	-11.2% (active)	-0.693% (active)	-5.2% (active)	-80.2% (active)	11.5%	6.06% (active)	5.5% (active)	7.73% (active)	10.2%	-7.74% (active)	35%	-13% (active)	10.6%	-10.8% (active)	55.7%
C[n+]1c(-c2ccccc2)c2cc(N)ccc2c2ccccc21	19.6%	26.6%	4.79% (active)	89.9%	90.4%	95.7%	110%	126%	50.9%	33.5%	21.9%	17.7%	34%	107%	29.8%	23.6%	69.7%	27.1%	100%
COc1ccc(-c2cc(-c3ccccc3)nc(NCCNc3ccnc4cc(Cl)ccc34)n2)cc1	-77.3% (active)	-88.1% (active)	-92.9% (active)	-91.9% (active)	-81.7% (active)	-94.2% (active)	-86.5% (active)	5.73% (active)	-30.7% (active)	-44.4% (active)	-7.13% (active)	-34.4% (active)	-60.2% (active)	-96.6% (active)	-48.8% (active)	-74.1% (active)	-82.6% (active)	-53.9% (active)	-71.9% (active)
COc1cc(-c2cc(-c3ccc(Nc4ncnc5cc(Cl)ccc45)cc3)nc(N3CCCCC3)n2)cc(OC)c1OC	91%	102%	90.9%	80%	111%	96.8%	93.1%	89.5%	107%	90.8%	90.9%	109%	88.9%	96.1%	106%	90.5%	107%	98.7%	104%
CSc1nc2c(c(=O)n1C)C1(C(=O)N(Cc3ccccc3)c3ccccc31)c1c(nc(SC)n(C)c1=O)N2	80.8%	100%	95.1%	73.9%	113%	77.5%	103%	72.6%	98.8%	99.9%	104%	59.2%	85.5%	102%	99.5%	98%	75.2%	97.9%	95.2%
Cc1cc(N2CCCCCC2)nc(N2CCN(CC(=O)Nc3ccc4c(ccn4Cc4ccccc4)c3)CC2)n1	52.8%	56%	57.1%	27.7%	83.4%	55.1%	33.3%	8.99% (active)	50.2%	41.1%	23.4%	43.9%	32.5%	74.4%	46.1%	49.9%	55.4%	47.2%	37.6%
CCN(CC)CC(C)Nc1ccc(C)c2sc3ccccc3c(=O)c12 (centres undefined)	116%	81.8%	49.6%	19.5%	68.1%	37.8%	39.3%	60.1%	34.4%	24.6%	33.4%	11%	64.2%	68.9%	75.9%	19.1%	77.5%	73.8%	68.7%
Cc1cccc(C[C@H](NC(=O)Nc2ccc(C)cc2F)C(=O)N[C@@H]2C(=O)N3C[C@H](O)C[C@H]3C(=O)N3CCN(C)C[C@H]3C(=O)N[C@@H](C)C(=O)N3C[C@H](C)C[C@H]3C(=O)O[C@H]2C)c1	39.9%	69.6%	21.5%	93%	94.1%	106%	82.1%	32.8%	62.5%	40.4%	34.5%	28.2%	50.8%	42.7%	12.9%	52.3%	24.4%	50.8%	114%
CNC(=O)c1cc(Oc2cccc3nc(NC(=O)Nc4cc(C(F)(F)F)cc(C(F)(F)F)c4)ccc23)ccn1	51%	26.7%	12.1%	11.7%	-25% (active)	-25.8% (active)	23.6%	-36% (active)	73.3%	89.5%	47.9%	41.1%	37.2%	33.3%	-38.2% (active)	51.4%	-15% (active)	22.2%	49.5%
Cn1cc(-c2nnc(-c3cn(C)c4ncccc34)s2)c2ccccc21	79.8%	70.7%	50.3%	39%	79.9%	86.6%	47%	31%	38.3%	47.9%	26.5%	43.9%	90.9%	90%	81%	70.2%	40.1%	83.7%	48%
